Screening results: PubChem, National Center for Advancing Translational Sciences (NCATS)
Hits are enriched below; roughly 3.2% of the tested compounds scored in any of these assays.
Tau fluor cs – counter-screen for tau fibril formation inhibitors; Potency, µM (highest dose often 57.7 µM); tau K18 P301L Alexa594 fluorescence, heparin fibrillization; 280,000 tested, 0.93% active; also: nearly all actives have a fitted effect of over 55% in size
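Human tau K18 P301L (15 uM unlabeled, 0.24 uM Alexa 594-labeled) in 100 mM sodium acetate pH 7 with 20 uM heparin, 6 hr at 37 C. ThT 30 uM added, 1 hr ambient; Alexa 594 FP and total fluorescence read at 555/632 nm.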
RGS12 GoLoco inh – blocks human Gai1 binding to RGS12 GoLoco peptide, red readout; P63096; Gai1:RGS12 GoLoco peptide FP, rhodamine, 10 min; Potency, µM (doses to about 61.6 µM), usual class: inhibitors; 230,000 tested, 0.44% active; AID 880; active = well fitted inhibition curve with a large enough effect, not every such curve was filed as active; inactive = no such curve, though single readings can be large or run the other way; also: nearly all actives have a fitted effect of over 30% in size
Target sequence (P63096 whole entry, looked up): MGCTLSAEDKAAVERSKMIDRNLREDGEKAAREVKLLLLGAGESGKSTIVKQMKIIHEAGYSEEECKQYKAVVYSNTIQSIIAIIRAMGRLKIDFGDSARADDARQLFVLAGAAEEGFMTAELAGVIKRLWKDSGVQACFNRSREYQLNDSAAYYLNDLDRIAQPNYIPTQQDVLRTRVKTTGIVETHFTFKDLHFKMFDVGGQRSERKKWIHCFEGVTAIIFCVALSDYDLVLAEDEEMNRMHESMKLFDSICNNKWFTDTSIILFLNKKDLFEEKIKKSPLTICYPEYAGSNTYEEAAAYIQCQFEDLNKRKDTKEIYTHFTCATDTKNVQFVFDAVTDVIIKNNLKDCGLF
Tau fibril ThT – inhibitors of human tau fibril formation, thioflavin T binding; recombinant tau K18 P301L, heparin-induced fibrillization, ThT fluorescence; P10636; AID 1460; 270,000 tested, 2.1% active; Potency, µM (top dose mostly 57.4 µM), hits mostly inhibitors; also: nearly all actives have a fitted effect of over 55% in size
Target sequence (P10636 561-689 P618L limits assumed): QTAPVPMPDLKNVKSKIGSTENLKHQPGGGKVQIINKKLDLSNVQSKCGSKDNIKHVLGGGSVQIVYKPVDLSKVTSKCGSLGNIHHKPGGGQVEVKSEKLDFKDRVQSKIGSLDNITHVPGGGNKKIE
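Using a mix of unlabeled (15 uM) and Alexa 594-labeled (0.24 uM) tau K18 P301L, heparin-triggered fibrillization over 6 hr at 37 C was scored by ThT fluorescence.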
Tau fibril FP – inhibitors of human tau fibril formation. P10636. K18 P301L tau heparin fibrillization, Alexa594 FP, 6 h. Potency, µM (doses to about 57.7 µM), most hits filed as inhibitors. 280,000 tested, 0.39% active. AID 1468; also: nearly all actives have a fitted effect of over 55% in size
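Heparin (20 uM) drove fibril formation of recombinant tau K18 P301L, 15 uM unlabeled with 0.24 uM Alexa 594 label, for 6 hr at 37 C in 100 mM sodium acetate pH 7. Fluorescence polarization (555/632 nm) read 1 hr after 30 uM ThT.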
TexasRed fluor – counter-screen for TRb-SRC2 inhibitors: fluorescence interference; TRb/SRC2 Texas Red total fluorescence interference; Potency, µM (highest dose often 106 µM); 280,000 tested, 0.29% active; active = well fitted curve in either direction with a large enough effect; inconclusive = small, poorly fitted or top-dose-only effect
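Human TRβ ligand-binding domain (0.6 uM) and Texas Red SRC2 peptide (20 nM) in Tris buffer with 1 uM T3 and 5% DMSO were incubated with pinned compound for 5 hr at ambient temperature. Total fluorescence was computed as S + 2P (555/632 nm).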
TRb SRC2 PPI – disrupts binding of human TR beta to SRC2; TRbeta-SRC2 peptide binding, fluorescence polarization; receptor liganded with 1 µM T3; Potency, µM (titrated, usually from 106 µM), usual class: inhibitors; 280,000 tested, 0.065% active; also: nearly all actives have a fitted effect of over 50% in size
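Polarization signal, normalized between peptide-alone and full complex controls, measured compound effects on T3-liganded human TRb LBD (0.6 uM) binding 20 nM Texas Red SRC2 peptide after 5 hr.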
Large screens that a line does not name were inactive; [ ] = another dose, or the depositor's remark. Unless noted, calls follow the shape of the dose curve; as a rule, active = well fitted curve in the direction sought with a large enough effect; inconclusive = small, poorly fitted or top-dose-only effect, or another doubt; inactive = no such curve, though single readings can be large; an effect the other way counts as inactive or inconclusive.

CCOC(=O)NCCOc1ccc(Oc2ccccc2)cc1	none (no result: Tau fluor cs, RGS12 GoLoco inh, Tau fibril ThT, Tau fibril FP)
COC(=O)C1=C(C)N=C2SCCC(=O)N2C1c1ccc(OCc2ccccc2)c(OC)c1 (configuration not stated)	none (no result: RGS12 GoLoco inh)
FC(F)(F)c1cccc(NC(=S)NNC(=S)Nc2cccc(C(F)(F)F)c2)c1	Tau fluor cs 10µM[quencher], Tau fibril ThT 28µM, Tau fibril FP inconclusive
CCn1cc2nc(SCc3cc(C)ccc3C)n(CCc3ccccc3)c(=O)c2n1	Tau fibril ThT inconclusive (no result: RGS12 GoLoco inh)
CCOc1ccc(OCCOCCn2c(-c3ccc(Cl)cc3)nc3ccccc3c2=O)cc1	none (no result: RGS12 GoLoco inh)
NC(=S)N=Nc1c(O)[nH]c2c(Br)cc(Br)cc12	Tau fibril ThT 7.94µM
O=[N+]([O-])c1ccc(COc2cccc(CNc3ccc(F)cc3)c2)cc1	Tau fluor cs inconclusive, Tau fibril ThT inconclusive
CCN(CC)CCCNC(=O)c1nn(C)c2c1CS(=O)(=O)c1ccccc1-2	TexasRed fluor inconclusive (no result: RGS12 GoLoco inh)
COc1cccc(-c2cnc(NCc3cc(Cl)ccc3O)n2C)c1	Tau fluor cs 20µM[quencher], Tau fibril ThT inconclusive
CC[n+]1ccc(/C=C/c2ccc(N(C)C)cc2)c2ccccc21	Tau fluor cs 0.71µM[fluorescent], Tau fibril ThT 1.4µM, Tau fibril FP inconclusive, TexasRed fluor 32µM[fluorescent], TRb SRC2 PPI inconclusive
COc1cccc(N=Nc2c(=O)[nH]n3c(C)cc(C)nc23)c1	Tau fibril ThT inconclusive
Cn1cccc1C(=O)N1CCC2(CCCN(c3ncccn3)C2)CC1	none (no result: Tau fluor cs, Tau fibril ThT, Tau fibril FP, TexasRed fluor, TRb SRC2 PPI)
COC(=O)c1cc2oc(C)cc2n1Cc1ccccc1Cl	Tau fibril ThT inconclusive (no result: RGS12 GoLoco inh)
CCC(=O)OC1(C)C(=O)C2=COC(c3ccc(OC)cc3)=CC2=C(Br)C1=O (configuration not stated)	Tau fibril ThT 16µM
O=C(O)c1cccc(NC(=O)c2cccc(S(=O)(=O)Nc3cccc(F)c3)c2)c1	TexasRed fluor 0.316µM[quencher], TRb SRC2 PPI inconclusive (no result: RGS12 GoLoco inh)
O=C1[C@H]2O[C@@H]2[C@@H](O)[C@H]2[C@H]1CCn1c(=O)n(Cc3cc4c(cc3Cl)OCO4)c(=O)n12	none (no result: RGS12 GoLoco inh)
Nc1c(Cl)ncnc1N/N=C/c1ccc2ccccc2n1	Tau fibril ThT 4µM
CC1=NN(c2nc(-c3ccc(C)cc3)cs2)C(=O)C1N=Nc1cccc(C)c1 (configuration not stated)	Tau fibril ThT 2µM, Tau fibril FP inconclusive
COc1ccc(NC(=O)N2CC3(CCN(C(=O)c4ccncc4)CC3)C2)cc1	none (no result: Tau fluor cs, Tau fibril ThT, Tau fibril FP, TexasRed fluor, TRb SRC2 PPI)
COc1ccc(N2C=C3C(=O)C(C)(OC(=O)C4CCCC4)C(=O)C=C3C=C2c2ccsc2)cc1 (configuration not stated)	none
CC(C)(C)OC(=O)NCc1ccc(NC(=O)c2nc[nH]c2C(=O)N[C@@H](Cc2ccccc2)C(=O)OCc2ccccc2)cc1	Tau fluor cs inconclusive, Tau fibril FP 10µM
COc1ccccc1C1CCN(c2cc(O)ccc2[N+](=O)[O-])CC1	Tau fluor cs inconclusive, Tau fibril ThT 20µM, Tau fibril FP inconclusive
COC(=O)C1=C(C)N=C2SCCC(=O)N2C1c1cc(Br)ccc1OC (configuration not stated)	Tau fluor cs inconclusive, Tau fibril ThT 5µM (no result: RGS12 GoLoco inh)
N#C/C(=C\Nc1ccccc1O)c1nc2ccccc2o1	Tau fluor cs 17.8µM[quencher], Tau fibril ThT inconclusive, Tau fibril FP inconclusive
CC(C)Cn1nc(NC(=O)c2cccc(Cl)c2)c2cc3ccccc3nc21	Tau fluor cs inconclusive, Tau fibril ThT inconclusive, TexasRed fluor 1413µM[quencher] (no result: RGS12 GoLoco inh)
CNC(=O)c1[nH]cnc1C(=O)N[C@@H](Cc1ccccc1)C(=O)OCc1ccccc1	Tau fluor cs inconclusive, Tau fibril FP inconclusive
O=C(O)CCCNc1cc(N2CCN(C3CCCCC3)CC2)c2noc3c2c1C(=O)c1ccccc1-3	Tau fluor cs inconclusive, Tau fibril ThT 8.9µM, Tau fibril FP inconclusive, TexasRed fluor 40µM[fluorescent] (no result: RGS12 GoLoco inh)
CCCCNc1cc(NC2CCCCC2)c2c3c(onc13)-c1ccccc1C2=O	Tau fluor cs inconclusive, Tau fibril ThT inconclusive (no result: RGS12 GoLoco inh)
Cc1c(CC(=O)N2CCCCC2)c(=O)oc2c(C)c3occ(C(C)(C)C)c3cc12	Tau fibril ThT inconclusive (no result: RGS12 GoLoco inh)
C[n+]1ccc(/C=N/Nc2nc(Cl)c(C#N)c(Cl)c2Cl)cc1	Tau fluor cs 11µM[quencher], Tau fibril ThT 13µM
N#CC(=NCCO)C1=C(O)c2ccccc2C1=O	none (no result: Tau fluor cs, Tau fibril ThT, Tau fibril FP, TexasRed fluor, TRb SRC2 PPI)
